Screens: PubChem, National Center for Advancing Translational Sciences (NCATS)
A selection: hits, their analogues and other compounds. The true share with any hit is near 19%.
TDP1 inh: qHTS Assay for Inhibitors of Tyrosyl-DNA Phosphodiesterase (TDP1) | AID 485290, 2010 | 350,000 compounds, 0.28% hits | Potency, µM (series often up to 130 µM), inactives show at the top dose activity change, negative = inhibition, usual class: inhibitors | recombinant TDP1, AlphaScreen DNA substrate cleavage | Tyrosyl-DNA phosphodiesterase 1 (Homo sapiens), Q9NUW8; further: potency means the concentration at half of the fitted maximal effect; on the % scale 0 is the no-effect control and ±100 the full control effect; nearly all actives have a fitted effect of over 40% in size
Target sequence (Q9NUW8 whole entry, looked up): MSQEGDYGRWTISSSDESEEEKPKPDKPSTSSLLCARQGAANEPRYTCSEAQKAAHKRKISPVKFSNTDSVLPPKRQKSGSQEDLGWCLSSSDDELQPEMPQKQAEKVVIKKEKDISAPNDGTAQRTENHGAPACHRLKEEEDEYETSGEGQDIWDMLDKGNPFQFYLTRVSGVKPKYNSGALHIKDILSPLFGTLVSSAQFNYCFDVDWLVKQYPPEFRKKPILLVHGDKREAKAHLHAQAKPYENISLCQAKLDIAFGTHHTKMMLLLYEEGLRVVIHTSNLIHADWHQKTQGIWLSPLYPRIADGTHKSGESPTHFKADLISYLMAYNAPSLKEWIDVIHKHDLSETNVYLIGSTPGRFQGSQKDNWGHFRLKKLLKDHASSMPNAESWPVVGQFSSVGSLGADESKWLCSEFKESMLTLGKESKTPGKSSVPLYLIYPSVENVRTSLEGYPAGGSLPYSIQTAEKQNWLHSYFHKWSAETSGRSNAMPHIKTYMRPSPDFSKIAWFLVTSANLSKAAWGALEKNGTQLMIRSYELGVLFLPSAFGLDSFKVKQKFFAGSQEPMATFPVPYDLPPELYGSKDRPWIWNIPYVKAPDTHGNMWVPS
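Compounds were preincubated with Tdp1 (1 nM final) for 15 min at room temperature before substrate (15 nM final) started a 5 min reaction; beads (10 ug/ml final) were then added for 10 min before AlphaScreen detection.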
HepG2 tox: qHTS for Inhibitors of TGF-b: Cytotox Counterscreen; HepG2 CAGA-GFP viability, ATP luminescence, 18 h; Potency, µM (series often up to 46.1 µM), inactives show at the highest dose activity change, negative = cytotoxicity, actives largely listed as cytotoxic; 410,000 compounds, 0.76% hits; AID 588856, 2011; further: potency means the concentration at half of the fitted maximal effect
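HepG2 CAGA-GFP cells (1000/well, DMEM with 1% FBS) received compound, then TGF-beta at 500 pg/mL final, and were incubated 18 hours at 37 degrees C. Viability was read by CellTiter-Glo luminescence. Media-only wells were set as complete cell-killing and DMSO as no toxicity.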
TGFb inhibitor: qHTS for Inhibitors of TGF-b. HepG2 CAGA-GFP TGF-b/SMAD3 reporter, GFP fluorescence, 18 h; TGF-beta stimulated, 500 pg/mL final. Potency, µM (top dose mostly 46.1 µM), for inactives: top-dose activity, negative = inhibition, hits mostly inhibitors. 410,000 compounds, 1.2% hits. AID 588855, 2011; further: potency means the concentration at half of the fitted maximal effect; on the % scale 0 is the no-effect control and ±100 the full control effect; nearly all actives have a fitted effect of over 65% in size
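HEPG2 CAGA-GFP reporter cells (1000/well, DMEM with 1% FBS) received compounds, then recombinant TGF-beta at 500 pg/mL final for 18 hours at 37 degrees C. Per-cell GFP summed per well was normalised to unstimulated and stimulated DMSO controls before curve fitting.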
TDP1 cell CPT: qHTS for Inhibitors of human tyrosyl-DNA phosphodiesterase 1 (TDP1): qHTS in cells in presence of CPT. Potency, µM (series often up to 46.2 µM), without a hit: top-dose activity change, negative = growth inhibition, actives largely listed as inhibitors. chicken DT40 Tdp1-/-;hTDP1 cells + 20 nM CPT, ATP luminescence, 48 h. 420,000 compounds, 12% hits; further: potency means the concentration at half of the fitted maximal effect; on the % scale 0 is the no-effect control and ±100 the full control effect; nearly all actives have a fitted effect of over 55% in size
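Chicken DT40 Tdp1-/- cells complemented with human TDP1, 400 cells/well, exposed to compounds plus 20 nM camptothecin for at least 48 h at 37 C; viability read as ATP content by CellTiter-Glo luminescence.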
IL-1B inflam inh: qHTS for Inhibitors of Inflammasome Signaling: IL-1-beta AlphaLISA Primary Screen. THP-1 LPS/ATP IL-1B secretion, AlphaLISA, 16 h; active compounds read low. activity change, % at 57.5 µM. 360,000 compounds, 4.7% hits. AID 743279, 2014; in the data active means activity change below about -50%; inconclusive means mostly about -30% to -49%; further: on the % scale 0 is the no-effect control and ±100 the full control effect
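Secreted IL-1B measured by AlphaLISA bead assay after 16 h compound exposure of THP-1 cells; compounds (final up to 57.5 uM) added 1 h before LPS (250 ng/mL) and ATP (1.25 mM) stimulation; lower signal means less secretion.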
TDP1 cell noCPT: qHTS for Inhibitors of human tyrosyl-DNA phosphodiesterase 1 (TDP1): qHTS in cells in absence of CPT; DT40 Tdp1-/- hTDP1 cells, no CPT, ATP luminescence, 48 h; Potency, µM (top dose mostly 46.2 µM), without a hit: at the top dose activity change, negative = growth inhibition, usual class: inhibitors; 420,000 compounds, 15% hits; further: potency means the concentration at half of the fitted maximal effect; on the % scale 0 is the no-effect control and ±100 the full control effect; nearly all actives have a fitted effect of over 55% in size
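Seeded 400 DT40-hTDP1 cells/well (vehicle DMSO, no 20 nM CPT); pinned compounds; ≥48 hr at 37 °C; CellTiter-Glo luminescence as viability measure.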
Active calls of the source: *; u = inconclusive; x = not tested or not shown; [ ] = another dose, or the depositor's remark. Unless noted, the call rests on the fitted dose curve; in most records, active means well fitted curve in the direction sought with a large enough effect; inconclusive means small, poorly fitted or top-dose-only effect, or another doubt; inactive means no such curve, though single readings can be large; an effect the other way counts as inactive or inconclusive.

SMILES	TDP1 inh	HepG2 tox	TGFb inhibitor	TDP1 cell CPT	IL-1B inflam inh	TDP1 cell noCPT
C=CCN1CC[C@]23CCCC[C@H]2[C@H]1Cc1ccc(O)cc13	x	x	x	1.6%	x	u
C=CC[C@]1(O)CCC2C3CCC4=CCCCC4C3CCC21C (stereo partly drawn)	-4.3%	x	x	x	x	x
Oc1ccc2c3c1O[C@H]1[C@@H](O)C=C[C@H]4[C@H](C2)NCC[C@@]341	x	x	x	5.2%	x	13.9%
O=C(O)C(Cl)(Cl)Br	7.6%	x	x	x	x	x
O[C@H]1[C@H]2[C@H](O)CCCN2C[C@H]1O	x	x	x	8.0%	x	-15.9%
C[N+]1(C)CCc2cc3c(cc2C1C1OC(=O)c2c1ccc1c2OCO1)OCO3 (stereo not drawn)	5.2%[56.1 µM]	x	x	x	x	x
CCN1C(=NCCOC)N[C@@H](c2cccc(F)c2)C(C(=O)OC)=C1C	x	-4.6%	u	-4.2%	-10.2	-22.8%
C#CC1(O)CCC2C3CCC4=CC(=O)CCC4=C3C=CC21C (stereo not drawn)	x	-7.5%	3.1%	8.2µM*	3.2	14.6µM*
CCN(C[C@H]1N[C@@](CC)(C(=O)OC)[C@H]2C(=O)N(Cc3ccccc3)C(=O)[C@@H]12)S(=O)(=O)c1ccc(OC)cc1	0.2%	-4.5%	-4.8%	23.1µM*	-18.5	u
Cc1cccc(C)c1-n1nnnc1C(c1cccs1)N1CCC2(CC1)C(=O)NCN2c1ccccc1 (stereo not drawn)	x	-25.8%	u	14.6µM*	-4.4	14.6µM*
O=c1cccc2n1CC1CC2CN2CCCCC12 (stereo not drawn)	4.5%	x	x	4.1%	x	15.6%
O=c1c2ccccc2nc2n1CCS2(=O)=O	9.0%	-28.9%	u	2.91µM*	-88.5*	-109.4%
CCC(C)NC(=O)CCC(=O)OC1O[C@H]2OC3(C)CC[C@H]4[C@H](C)CCC(C1C)C24OO3 (stereo partly drawn)	x	-19.9%	-9.1%	0.206µM*	u	0.184µM*
CN1C(=O)N(C)C(=O)C2(Cc3c(nc4ccccn4c3=O)N3CCC(Cc4ccccc4)CC32)C1=O (stereo not drawn)	3.1%	x	x	x	x	x
C=CC[C@]1(O)CC[C@H]2[C@@H]3CCC4=CC(=O)CCC4=C3C=C[C@@]21C	5.6%	x	x	13.3µM*	x	7.5µM*
O=c1[nH]c2sccc2c2ccccc12	7.5%	x	x	x	x	x
Clc1cncc(N2CCNCC2)n1	-3.7%	x	x	-4.8%	x	-15.9%
CCn1cc(C(=O)NCCc2ccc(Cl)cc2)c(=O)c2cc(S(=O)(=O)N(C)C3CCCCC3)ccc21	-2.3%	-1.0%	-21.6%	u	x	u
C[C@@H]1CN([C@H](C)CO)C(=O)c2cc(/C=C/c3ccccc3)cnc2O[C@H]1CN(C)C(=O)NC1CCCCC1	x	-9.2%	-2.9%	u	u	u
COc1ccc(-n2c(SC)nc3ccccc3c2=O)cc1	0.0%	4.9%	u	14.6µM*	17.9	18.4µM*
COc1ccc(C(c2nnnn2-c2ccc(OC)cc2)N2CCC3(CC2)C(=O)NCN3c2ccccc2)cc1 (stereo not drawn)	x	-1.3%	u	u	u	u
O=C(c1ccc(F)cc1)N1CCC(N2CCCCCC2)CC1	3.3%	1.6%	u	-14.9%	21.1	-0.2%
CCCc1cc(N2CCN(c3ccc(OC)cc3)CC2)n2cnnc2n1	-2.3%	-21.5%	u	16.4µM*	x	11.6µM*
CC(N)Cc1ccc2c(c1)OCO2 (stereo not drawn)	x	x	x	-12.6%	x	-10.2%
COCCCN1Cc2ccccc2C1=N	2.0%	-4.3%	19.9%	-2.8%	17.2	-4.7%
SMILES	TDP1 inh	HepG2 tox	TGFb inhibitor	TDP1 cell CPT	IL-1B inflam inh	TDP1 cell noCPT
COC(=O)C1=C(c2ccc(OC(F)(F)F)cc2)C[C@@H]2CC[C@H]1N2C(=O)NCc1cc(C)oc1C(F)(F)F	-0.5%	-16.4%	u	u	16.4	20.6µM*
NNC(N)=S	12.7%	x	x	x	x	x
N#CCn1c(CCl)nc2ccccc2c1=O	3.0%	-23.5%	1.1%	4.61µM*	-55.6*	2.59µM*
C[C@H]1[C@@H](OC(=O)CCC(=O)O)O[C@@H]2OC3(C)CC[C@H]4[C@H](C)CC[C@@H]1[C@@]24OO3	x	x	x	0.119µM*	x	0.106µM*
CC(=O)CC(c1ccccc1)c1c(O)c2cc(O)ccc2oc1=O (stereo not drawn)	2.3%	x	x	x	x	x
O=C(CNC(=O)c1ccccc1)Nc1ccc(Br)cc1C(=O)c1ccccc1	4.2%	-33.7%	-16.8%	1.9%	-52.2*	u
CCn1cc(CN(C)S(=O)(=O)c2ccc3ccccc3c2)c(C)n1	0.0%	0.8%	0.0%	5.17µM*	7.5	5.8µM*
C[N+]1(C)[C@@H]2CC(OC(=O)[C@@H](CO)c3ccccc3)C[C@@H]1[C@H]1O[C@H]12 (stereo partly drawn)	6.4%	x	x	x	x	x
CN(C)c1ccc([N+](=O)[O-])c([N+](=O)[O-])c1	x	-8.6%	8.3%	u	-58.6*	u
COc1ccc(-n2nnnc2C(c2ccnc3ccccc23)N2CCC3(CC2)C(=O)NCN3c2ccccc2)cc1 (stereo not drawn)	x	6.0%	-34.7%	u	0.0	23.1µM*
CS(=O)(=O)N1CCC2(CCCN(Cc3ccncc3)C2)CC1	x	x	x	-0.3%	x	-2.7%
CC(C)NCC(O)c1ccccc1Cl (stereo not drawn)	x	x	x	16.1%	x	-1.5%
COC(=O)C1=C(c2ccc(OC(F)(F)F)cc2)C[C@@H]2CC[C@H]1N2C(=O)NCc1ccc(F)cc1	0.2%	-4.0%	u	18.4µM*	-9.2	20.6µM*
C=CCN1CCC23c4c5ccc(O)c4OC2/C(=N/N=C2\CCC4(O)C6Cc7ccc(O)c8c7C4(CCN6CC=C)C2O8)CCC3(O)C1C5 (stereo not drawn)	17.1%	x	x	u	x	u
COC(=O)[C@@H]1C[C@H]2CC[C@H](O)C[C@H]2N1CC1CC1	0.3%	x	x	x	x	x
O=C(c1ccc(F)c([N+](=O)[O-])c1)N1CC2CC(C1)c1cccc(=O)n1C2 (stereo not drawn)	x	2.1%	-0.5%	-26.9%	-51.7*	u
